Potency and affinity values are given separately. Records with an inconclusive call do not appear. Values without a mark were called inactive.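 How the source made its calls: active means signal loss with fitted half-maximal concentration at or below twice the top valid tested dose in every test run; inconclusive means runs disagree, flat 30 to 70% signal loss, or poor fit; inactive means all runs flat, opposite direction, or potency beyond limit.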
Experiment: general mammalian cell viability loss – inhibitor set, cherry-pick, set 2, cytotoxicity control for miR-122 modulator project, dose response (AID 720697);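 further: 0% = median of neutral control wells and -100% = MG132 positive control wells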
Conditions: HEK293T viability, CellTiter-Glo luminescence, 48 h; series mostly up to 26 µM; activity change, negative = cytotoxicity: at the top concentration

| SMILES | activity change, negative = cytotoxicity |
| --- | --- |
| CN1C(=O)c2cc(NC(=O)c3cccc(F)c3)ccc2OC[C@@H]2O[C@H](CC(=O)Nc3ccccc3)CC[C@H]21 | 107% |
| Cc1cc(C)n(C(=O)Cn2nc(C)c(Br)c2C)n1 | 1.02% |
| O=C(Nc1ccc(F)cc1)N1C[C@@H]2[C@H](c3ccccc31)[C@H](CO)N2C(=O)Cc1ccccc1 | 39.6% [at 23.5 µM] |
| CCCC(=O)Nc1ccc2c(c1)C(=O)N(C)[C@H]1CC[C@@H](CC(=O)NCCN3CCCCC3)O[C@H]1CO2 | 43.1% [at 23.5 µM] |
| CCNC(=O)C[C@@H]1CC[C@@H]2[C@@H](COc3ccc(NC(=O)c4ccccc4)cc3C(=O)N2C)O1 | 80.6% [at 23.5 µM] |
| CC(=O)Nc1ccc2c(c1)C(=O)N(C)[C@@H]1CC[C@H](CC(=O)NCCCN3CCOCC3)O[C@@H]1CO2 | -0.596% [at 23.5 µM] |
| C[C@H](CO)N1C[C@H](C)[C@H](CN(C)S(=O)(=O)c2cccc(F)c2)Oc2ncc(C#CC3CCCCC3)cc2C1=O | -9.4% |
| CCCCNC(=O)Nc1nnc(-c2ccc(OCC)cc2)o1 | -4.04% |
| Cc1cc(CN(C)C(=O)c2cc(COc3ccc4ncccc4c3)on2)on1 | 15.5% |
| CC(C)NC(=O)Nc1ccc2c(c1)C(=O)N(C)[C@@H]1CC[C@@H](CC(=O)NCC(F)(F)F)O[C@@H]1CO2 | 38.3% |
| COC(=O)C[C@H]1CC[C@@H]2[C@H](COc3ccc(NC(=O)c4cccs4)cc3C(=O)N2C)O1 | 118% |
| COc1cccc(CNC(=O)C[C@H]2CC[C@@H]3[C@@H](COc4ccc(NC(C)=O)cc4C(=O)N3C)O2)c1 | -12.8% |
| Cc1cc(C)nc(NS(=O)(=O)c2ccc(NC(=S)NC(=O)C3CCCC3)cc2)n1 | -3.73% |
| COCCN(C[C@@H]1[C@H](c2ccccc2)[C@@H](CO)N1C(=O)C1CCC1)C(C)=O | 134% [at 23.5 µM] |

Reference: PubChem BioAssay AID720697 (Broad Institute, 2013)
